Reference: PubChem BioAssay (EPA / NIEHS)
The source made the active and inactive calls. How the source made its calls: active means hit-call score of the fitted dose curve at least 0.9, where 1 is the maximum; inactive means score below 0.9.

Each compound was assayed against rat CYP2A1, Cyp2a1 (gene 24894) (UniProt P11711) (assay: NVS_ADME_rCYP2A1: NovaScreen (NVS) CYP450-related Enzyme Activity (ADME) Assay for rat CYP2A1 (AID 2283114)).
Sequence of rat CYP2A1, Cyp2a1 (gene 24894) (P11711 whole entry, looked up): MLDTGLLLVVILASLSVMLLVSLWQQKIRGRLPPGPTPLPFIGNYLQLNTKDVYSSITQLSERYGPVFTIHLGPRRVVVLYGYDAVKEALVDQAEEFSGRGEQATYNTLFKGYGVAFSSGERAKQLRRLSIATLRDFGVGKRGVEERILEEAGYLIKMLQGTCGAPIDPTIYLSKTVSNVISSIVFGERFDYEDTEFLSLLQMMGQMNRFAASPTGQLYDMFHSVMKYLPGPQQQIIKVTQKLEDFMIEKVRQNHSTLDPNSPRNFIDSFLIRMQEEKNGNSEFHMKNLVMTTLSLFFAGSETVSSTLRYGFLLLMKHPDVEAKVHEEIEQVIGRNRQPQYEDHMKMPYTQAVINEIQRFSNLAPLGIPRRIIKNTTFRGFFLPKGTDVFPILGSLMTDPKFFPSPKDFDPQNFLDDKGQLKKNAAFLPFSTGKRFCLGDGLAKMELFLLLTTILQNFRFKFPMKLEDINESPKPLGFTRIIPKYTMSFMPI
Method in brief: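 Cell-free fluorescence enzyme-activity read on recombinant rat CYP2A1, taken 0.75 h post-dosing. Compounds were screened in duplicate at 10 uM, then hits tested in concentration series (max 20 uM); inhibition scored relative to acetonitrile baseline.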
For `CCCCC(C#N)(Cn1cncn1)c1ccc(Cl)cc1` (stereo not given), the AC50 was 0.563 µM (active).
For `CC1(C)CCC(=Cc2ccc(Cl)cc2)C1(O)Cn1cncn1` (stereo not given), the AC50 was 1.11 µM (active).
`COP(=S)(OC)Oc1ccc([N+](=O)[O-])c(C)c1` was tested, and the AC50 was 3.84 µM (active).
`CC(C)Oc1cccc(NC(=O)c2ccccc2C(F)(F)F)c1` was tested, and the outcome was “inactive”.
With `CO/N=C(/C1=NOCCO1)c1ccccc1Oc1ncnc(Oc2ccccc2Cl)c1F` the AC50 was 1.57 µM (active).
